Experimental findings from PubChem BioAssay (NCATS) are described below.

Results filed as inconclusive are left out. Unmarked numbers belong to inactive results. Calls of active or inactive are those of the source. The call rests on the fitted dose curve; in most records, active means well fitted curve in the direction sought with a large enough effect; inconclusive means small, poorly fitted or top-dose-only effect, or another doubt; inactive means no such curve, though single readings can be large; an effect the other way counts as inactive or inconclusive.

Test [1] can be described thus: qHTS of pediatric cancer cell lines to identify multiple opportunities for drug repurposing: Primary screen for LAN-5 cells (AID 1347100). The gist of the method: (§1)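 Cells (500-1,000/well) in growth media were settled 5 h at 37 degrees C, then given compounds for 48 h. Viability was read as CellTiter-Glo luminescence. Primary runs used MIPE at 11 points (0.78 nM-46 µM) and NPC at 8 points (0.59 nM-46 µM); follow-ups used 11 points.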
(In general: qHTS replaces the single test concentration by a dilution series.)

Test [2] is described as follows: qHTS of pediatric cancer cell lines to identify multiple opportunities for drug repurposing: Primary screen for Rh18 cells (AID 1347102). Further: nearly all actives have a fitted effect of over 65% in size. In outline: as §1
Test [3] can be described thus: qHTS of pediatric cancer cell lines to identify multiple opportunities for drug repurposing: Primary screen for OHS-50 cells (AID 1347103). Further: nearly all actives have a fitted effect of over 40% in size. The gist of the method:
(§2)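 Cells (500-1,000/well) rested 5 h, then received compounds for 48 h; metabolically active cells were measured by CellTiter-Glo luminescence. Final concentrations spanned up to 46 µM (MIPE, 11-point) or 0.59 nM-46 µM (NPC, 8-point) in primary screens, 11-point in follow-ups.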

A short description of test [4]: qHTS of pediatric cancer cell lines to identify multiple opportunities for drug repurposing: Primary screen for MG 63 (6-TG R) cells (AID 1347105). Further: nearly all actives have a fitted effect of over 50% in size. In outline:
(§3)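 Plated cells (500-1,000 per well, growth media) were allowed to settle for 5 hours, treated with compound dilutions for 48 hours, then lysed with CellTiter-Glo for 15 min at room temperature before luminescence reading.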

The nature of test [5]: qHTS of pediatric cancer cell lines to identify multiple opportunities for drug repurposing: Primary screen for control Hh wild type fibroblast cells (AID 1347106). Further: nearly all actives have a fitted effect of over 55% in size. In outline:
as §1

A short description of test [6]: qHTS of pediatric cancer cell lines to identify multiple opportunities for drug repurposing: Primary screen for RD cells (AID 1347104). Further: nearly all actives have a fitted effect of over 55% in size. In outline: as §3
The nature of test [7]: qHTS of pediatric cancer cell lines to identify multiple opportunities for drug repurposing: Primary screen for Rh30 cells (AID 1347107). Further: nearly all actives have a fitted effect of over 75% in size. The gist of the method: as §1
Test [8] is described as follows: qHTS of pediatric cancer cell lines to identify multiple opportunities for drug repurposing: Primary screen for Rh41 cells (AID 1347108). Further: nearly all actives have a fitted effect of over 70% in size. In outline: as §3
Test [9] is described as follows: qHTS of pediatric cancer cell lines to identify multiple opportunities for drug repurposing: Primary screen for BT-12 cells (AID 1347101). Further: nearly all actives have a fitted effect of over 25% in size. In outline:
as §2
Potency means the concentration at half of the fitted maximal effect.

For `C=CC[N+]1([C@H]2C[C@H]3[C@@H]4CC[C@H]5C[C@H](O)[C@@H](N6CCOCC6)C[C@]5(C)[C@@H]4CC[C@]3(C)[C@H]2OC(C)=O)CCCC1`, the Potency result in [1], in [2], in test [3], in test [4] and in test [5] was “inactive” in each case.
Take `CC1(C)OC2CC3C4CC(F)C5=CC(=O)C=CC5(C)C4C(O)CC3(C)[C@]2(C(=O)CO)O1` (some centres undefined): the Potency entry in test [1], in [2], in test [3], in test [6], in test [4] and in test [5] was “inactive” each time. Further, the Potency result in [7] and in test [8] was “inactive” throughout.
For `Cc1ccc(C(=O)N(CCCN)[C@@H](c2nc3cc(Cl)ccc3c(=O)n2Cc2ccccc2)C(C)C)cc1`, the Potency in test [1], in test [9] and in test [3] was 1 nM (active) in each case. In addition, the Potency entry in test [5] and in test [7] was “inactive” throughout.
As for `FC(F)(F)c1ccc(C=Cc2nc(COc3ccc(CCCCn4ccnn4)cc3)co2)cc1`, the Potency is 5.9 nM (active) in test [1], 6.1 nM (active) in test [9], 7.7 nM (active) in [3] and 469 nM (active) in test [8]. Besides, the Potency result in test [5] is “inactive”.
Take `CC1C(=O)OC2C(O)C34C5CC(C(C)(C)C)C36C(OC(=O)C6O)OC4(C(=O)O5)C12O` (centres undefined): the Potency in test [1] was 20900 nM (active). Also, the Potency entry in [2], in test [3], in test [4], in [5], in [7] and in test [8] was “inactive” throughout.
As to `CCN(CCO)CCCOc1ccc2c(Nc3cc(CC(=O)Nc4cccc(F)c4)[nH]n3)ncnc2c1`, the Potency in [1] is 37.2 nM (active). Moreover, the Potency result in test [9], in test [6], in test [4], in [5] and in [7] was “inactive” throughout.
`COc1cc2ncn(-c3cc(OCc4ccccc4S(C)(=O)=O)c(C#N)s3)c2cc1OC`: the Potency result in [1], in [9], in [2], in [4] and in test [8] was “inactive” each time.
Turning to `COc1ccc(-c2ccc3ncc4c(c3c2)n(-c2ccc(N3CCNCC3)c(C(F)(F)F)c2)c(=O)n4C)cn1`, the Potency is 166 nM (active) in test [1]; 15300 nM (active) in test [9]; 41.8 nM (active) in test [2]; 5.4 nM (active) in [3]; 4.7 nM (active) in test [4]; 2090 nM (active) in [5]. Moreover, the Potency in test [7] is 1870 nM (active); in test [8] it was 23.5 nM (active).
As to `COc1cc2c(cc1OC)[C@@H]1Cc3ccc(OC)c(OC)c3CN1CC2`, in test [1], the Potency is 10500 nM (active). In addition, the Potency result in test [2], in test [3], in [6], in [4], in test [5] and in [7] was “inactive” each time.
For the compound `COc1cccc(OC)c1-c1cc(C(=O)NC2(C(=O)O)C3CC4CC(C3)CC2C4)nn1-c1ccnc2cc(Cl)ccc12` (centres undefined), the Potency entry in test [1], in [2], in test [3], in test [6], in [4] and in test [5] was “inactive” in each case. Further, the Potency result in test [8] was “inactive”.
For the compound `COc1cc2nccc(Oc3ccc(NC(=O)Nc4ccc(F)cc4F)c(F)c3)c2cc1OC`, the Potency in test [1] is 833 nM (active); in test [4], 9350 nM (active). Also, the Potency entry in [9] and in test [5] was “inactive” in each case.
Consider `O=c1cc(-c2ccc(O)c(O)c2)oc2cc(O)cc(O)c12`, for which the Potency entry in test [1], in test [9], in test [2], in [6], in test [4] and in test [5] was “inactive” each time.
Consider `CCOC(=O)[C@H](CCc1ccccc1)N[C@@H](C)C(=O)N1CCCC1C(=O)O` (some centres undefined), for which the Potency entry in [1], in test [9], in [2], in [3], in test [4] and in [8] was “inactive” throughout.
Take `CC[C@H]1OC(=O)[C@H](C)[C@@H](O[C@H]2C[C@@](C)(OC)[C@@H](O)[C@H](C)O2)[C@H](C)[C@@H](O[C@@H]2O[C@H](C)C[C@H](N(C)C)[C@H]2O)[C@](C)(O)C[C@H](C)C(=NOCOCCOC)[C@H](C)[C@@H](O)[C@]1(C)O`: the Potency entry in test [1], in test [9], in test [2], in test [6], in [4] and in [5] was “inactive” each time. For the same compound, the Potency entry in [7] and in [8] was “inactive” throughout.
In the case of `CN1CCc2c(n(Cc3ccc(C(=O)NO)cc3)c3ccccc23)C1`, the Potency in test [1] is 16600 nM (active); in [2] it was 18700 nM (active); in test [3], 21700 nM (active); in test [6], 18700 nM (active); in test [8], 11800 nM (active). Moreover, the Potency result in test [5] and in test [7] was “inactive” each time.
On to `Cn1c(=O)c(Oc2ccc(F)cc2F)cc2cnc(NC3CCOCC3)nc21`, for which the Potency entry in test [1], in [9], in test [5] and in test [8] was “inactive” each time.
Consider `COc1ccc2ccc(=O)oc2c1CC=C(C)C`, for which the results for the Potency in test [1] and in test [9] were 29600 nM (active) and 24300 nM (active), respectively. The Potency result in test [5] is “inactive”.
With `Cc1cccc2c1CC[C@H](CN1CCC(c3c(Cl)cccc3Cl)CC1)C[C@@H]2O`, the Potency in test [1] was 18700 nM (active); in test [3], 5440 nM (active); in test [6], 33200 nM (active). The Potency entry in [2], in [4], in test [5] and in test [7] was “inactive” throughout.
As for `C#CCN(C)CC1=Cc2ccccc2Oc2ccccc21`, the Potency entry in test [1], in test [9] and in [5] was “inactive” throughout.
For `N[C@@H](CC(=O)N1CCn2c(nnc2C(F)(F)F)C1)Cc1cc(F)c(F)cc1F`, the Potency result in test [1], in test [9], in test [2], in [6], in [4] and in test [5] was “inactive” each time. Also, the Potency entry in test [7] was “inactive”.
As for `CN(C)c1ccc(-c2nc3ncc(Cl)c(N4CCN(CC(=O)Nc5nccs5)CC4)c3[nH]2)cc1`, in test [1], the Potency is 833 nM (active). Moreover, the Potency entry in test [9], in test [4] and in test [5] was “inactive” in each case.
As to `CNC1[C@H](O)C(O[C@@H]2C(O)C(O[C@H]3O[C@H]([C@@H](C)NC)CC[C@H]3N)[C@@H](N)C[C@H]2N)OC[C@]1(C)O` (some centres undefined), the Potency entry in test [1], in [9], in [2], in [6], in [5] and in test [7] was “inactive” in each case. In [8], the Potency result is “inactive”.
